The subject of this test is PBMC-derived induced microglia-like cells (piMGLC). The test is described as follows: synaptosome phagocytic index relative to DMSO control (fraction of DMSO); higher = more phagocytosis. The following applies: concentration: 10 uM (2 uM for compounds listed in Table S2); pretreatment time: 24 h; assay time: 3 h.

Structures can show the parent of a compound that is named as a salt.

On to `CC(=O)OCC[N+](C)(C)C` [Acetylcholine_(chloride)], for which the synaptosome phagocytic index came to 0.587.

As to `CNS(=O)(=O)CCc1ccc2[nH]cc(C3CCN(C)CC3)c2c1` [Naratriptan_(hydrochloride)], the synaptosome phagocytic index was 1.3.

As for `C.CN(C)C(=O)c1cc2cnc(Nc3ccc(N4CCNCC4)cn3)nc2n1C1CCCC1` [Ribociclib_succinate_hydrate], the synaptosome phagocytic index was found to be 0.195.

`COC(=O)C1=C(C)NC(C)=C(C(=O)OCCN(C)Cc2ccccc2)C1c1cccc([N+](=O)[O-])c1` (stereo unspecified) [Nicardipine_(hydrochloride)]: the synaptosome phagocytic index amounted to 0.627.

Regarding `CN(C)CCC[C@@]1(c2ccc(F)cc2)OCc2cc(C#N)ccc21` [Escitalopram_(oxalate)], the synaptosome phagocytic index is 0.946.

Turning to `Cc1cc(=O)n(-c2ccccc2)n1C` [Antipyrine], the synaptosome phagocytic index is 0.601.

On to `Cc1ccnc2c1NC(=O)c1cccnc1N2C1CC1` [Nevirapine], for which the synaptosome phagocytic index worked out at 0.84.

Consider `CC1(C)S[C@@H]2[C@H](NC(=O)[C@H](N)c3ccc(O)cc3)C(=O)N2[C@H]1C(=O)O` [Amoxicillin_(trihydrate)], for which the synaptosome phagocytic index stood at 0.942.

On to `CC(C(=O)O)c1ccc(-c2ccccc2)c(F)c1` (stereo unspecified) [Flurbiprofen], for which the synaptosome phagocytic index was determined as 0.64.

Take `Cc1ccc(Nc2nccc(N(C)c3ccc4c(C)n(C)nc4c3)n2)cc1S(N)(=O)=O` [Pazopanib]: the synaptosome phagocytic index turned out to be 0.785.

As for `S=c1nc[nH]c2nc[nH]c12` [6-Mercaptopurine], the synaptosome phagocytic index was 0.669.

In the case of `Cc1nc(Nc2ncc(C(=O)Nc3c(C)cccc3Cl)s2)cc(N2CCN(CCO)CC2)n1` [Dasatinib], the synaptosome phagocytic index was determined as 0.243.

Turning to `Nc1cc(C(F)(F)F)c(-c2cc(N3CCOCC3)nc(N3CCOCC3)n2)cn1` [Buparlisib], the synaptosome phagocytic index was 1.13.

Turning to `CC12CC3CC(C)(C1)CC(N)(C3)C2` [Memantine_(hydrochloride)], the synaptosome phagocytic index worked out at 0.724.

On to `COc1ccc2c(c1)c(CC(=O)O)c(C)n2C(=O)c1ccc(Cl)cc1` [Indomethacin_(sodium_hydrate)], for which the synaptosome phagocytic index amounted to 0.618.

For `COc1nccc(-c2c(-c3ccc(F)cc3)ncn2C2CCC(O)CC2)n1` (stereo unspecified), the synaptosome phagocytic index was 0.995.

In the case of `CN(C)C(=N)NC(=N)N` [Metformin], the synaptosome phagocytic index came out at 1.28.

With `C=CC(=O)Nc1cc(Nc2nccc(-n3cc(CN(C)C)c(-c4ccccc4)n3)n2)c(OC)cc1N1CCOCC1` [Lazertinib], the synaptosome phagocytic index stood at 0.0589.

As to `NNC(=O)c1ccncc1` [Isoniazid], the synaptosome phagocytic index came out at 1.01.

With `O=S1(=O)N[C@H]2CCCN2c2ccccc21`, the synaptosome phagocytic index is 0.742.

Turning to `C[C@]12CCCN1CC1=NNC(=O)c3cc(F)cc4[nH]c2c1c34` [Pamiparib], the synaptosome phagocytic index was 0.861.

In the case of `Cc1ccccc1C(OCCN(C)C)c1ccccc1` (stereo unspecified) [Orphenadrine_(citrate)], the synaptosome phagocytic index worked out at 1.23.

Consider `Cc1nc2c([nH]1)-c1ccccc1N(C(=O)c1ccc(NC(=O)c3ccccc3-c3ccccc3)cc1)CC2` [Conivaptan_(hydrochloride)], for which the synaptosome phagocytic index is 0.827.

Regarding `O=C(O)c1ccccc1O` [Salicylic_acid], the synaptosome phagocytic index turned out to be 0.557.

As for `CCN(CC)CC(=O)Nc1c(C)cccc1C` [Lidocaine_(hydrochloride)], the synaptosome phagocytic index was found to be 0.925.

Turning to `CCCCCCCC(=O)c1c(O)cc(O)cc1CC(=O)OCC` [Cytosporone_B], the synaptosome phagocytic index is 0.114.

For the compound `COc1cc(C(=O)NCc2ccc(OCCN(C)C)cc2)cc(OC)c1OC` [Trimethobenzamide_hydrochloride], the synaptosome phagocytic index is 1.24.

Regarding `CCCCOc1ccc(C(=O)CCN2CCCCC2)cc1` [Dyclonine_(hydrochloride)], the synaptosome phagocytic index worked out at 0.68.

Consider `C[C@@H](O[C@H]1OCCN(Cc2n[nH]c(=O)[nH]2)[C@H]1c1ccc(F)cc1)c1cc(C(F)(F)F)cc(C(F)(F)F)c1` [Aprepitant], for which the synaptosome phagocytic index was determined as 1.02.

Turning to `Fc1c(Br)cccc1Nc1ncnc2cc3c(cc12)OCCO3`, the synaptosome phagocytic index was 0.118.

`CN1CCN(C2=Nc3ccccc3Oc3ccc(Cl)cc32)CC1` [Loxapine]: the synaptosome phagocytic index is 0.272.

For the compound `Cn1cc(-c2ccncc2)c(-c2ccc(OCc3ccc4ccccc4n3)cc2)n1` [Mardepodect], the synaptosome phagocytic index was determined as 0.723.

For the compound `CN1C(=O)C(Cc2c[nH]c3ccccc23)NC1=S` (stereo unspecified) [Necrostatin-1], the synaptosome phagocytic index stood at 0.88.

Take `Cc1ccc(S(=O)(=O)/C=C/C#N)cc1`: the synaptosome phagocytic index worked out at 0.903.

In the case of `CS(=O)(=O)OCCCCOS(C)(=O)=O` [Busulfan], the synaptosome phagocytic index came to 0.829.

For the compound `NCc1c[nH]c(=S)n1[C@H]1CCc2c(F)cc(F)cc2C1` [Nepicastat_(hydrochloride)], the synaptosome phagocytic index stood at 0.936.

The values are drawn from the supplement of paper PMC12339681.
